Laboratory results as given in the supplement of paper PMC10681739.

The sequences below were run against RUNX1 (UniProt Q01196) (assay: RUNX1 binding intensity (PBM fluorescence), RUNX1 alone (arbitrary fluorescence units); higher = stronger binding). Conditions: RUNX1 concentration 2 nM; ETS1 concentration 0 nM.
Experimental: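 Cooperative gcPBM on 36-bp genomic probes with neighbouring ETS1 and RUNX1 sites. Recombinant human RUNX1 (2 nM) was incubated alone or with ETS1 (25 nM) and detected with anti-RUNX1 antibody plus Alexa488 secondary. Values are medians over 4 replicate spots; the RUNX1+ETS1 data were normalised to the RUNX1-only data. The probes sit in constant array flanks that are not printed.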
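Further: Full-length recombinant human RUNX1 bound to double-stranded 36-bp genomic probes on a high-density microarray, scored as Alexa488 fluorescence per spot via anti-RUNX1 antibody, median of four replicate spots.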

RUNX1, sequence (Q01196 whole entry): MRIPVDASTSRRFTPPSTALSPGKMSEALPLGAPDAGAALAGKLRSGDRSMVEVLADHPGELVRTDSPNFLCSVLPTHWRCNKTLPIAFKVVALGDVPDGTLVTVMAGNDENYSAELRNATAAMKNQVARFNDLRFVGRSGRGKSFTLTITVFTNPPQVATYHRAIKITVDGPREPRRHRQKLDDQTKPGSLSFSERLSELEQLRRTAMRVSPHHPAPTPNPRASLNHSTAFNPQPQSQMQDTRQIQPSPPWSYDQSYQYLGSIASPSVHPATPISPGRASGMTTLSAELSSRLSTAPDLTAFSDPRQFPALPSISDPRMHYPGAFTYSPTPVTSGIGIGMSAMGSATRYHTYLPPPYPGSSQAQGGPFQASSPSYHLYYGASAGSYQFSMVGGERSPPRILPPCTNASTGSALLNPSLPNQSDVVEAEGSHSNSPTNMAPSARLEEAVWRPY

Sequence	RUNX1 binding intensity
CCAGAGCACATCCTACACGCACCACAACCTGAAAAC	1250
CTGTGCGAGGCAGGATGTGGTCTCCCGCCACCAGGG	788
GAGCTAGCCACTTCCTCCCCCACAACTACACCCAGG	976
TTGGTCAGCCTGCTTCCGGCTGTGGCTTCAGTTAGT	774
GACAGGAAGTGACCTCAATTTCCCCGGCCACAGAAA	809
CCAGCCACTTCCGCTCGTCCGCCTAATACCGCGCCT	1420
TGACATCCTCTGAGGCAGCAAGCTGCGGTGAAGTCT	704
CTGAAGAGGAAATGTATTCCTCATGTTGTGGTTGGC	860
CCGGGTAGGATCCGGTTGCCTTTCTGCGGTGGAGGA	848
GCGCAGGTCCCGGATGTTGCGGACAGTATGAGGCAA	661
GAAGAGGGTGGAGAAGGAAGTGGTCACACCACTTGC	675
AGCTTGCCGGAAGCTGGTTGTTCGCTGCGGCGACCA	705
GGGCTCCCAGAAGGATGTGGTTTCTGAGTACGTTGG	906
ACCGGCCGAGCCAACTTCCGGCCGCAGAGGCTGCCG	756
TTCTCATCCGGCCGGCTTGCTTTCCCCTGCGGTCGT	962
TCCCTAAGTCACATCCTGTGGGCAAAGGCCCTAGCA	769
GTGCCCCGGACCTACGGATACCACACACAGACAGGC	928
CAAAGGTTAAATGCAGGATGTGGTTTCTGCAGACTC	922
TTTACTGAGAGGAAGTGGTTCTTGTGGGTGAAGGTC	898
TGAGTCACATCCTGCAGGGCTGCGGTATCCTGGCTT	928

Sequence	RUNX1 binding intensity
CTGACAGTTACTTCCTGTCTTTGTGGGCGATTGTGA	829
CACCGGAAAAGGCAAGCGCGGCCGCGCGGTTGGCGC	745
CGAGTAGAGATAGCAGGAAGTGGTTTATTCTGAGGT	784
GCGAGAGGGAGGAAGTGACTCACCAACCACAACAAA	970
CGCCCACCACTTCCTGCTGGCGGTCGGCAAGCGTTG	1020
AGAAGCAGGCATGCAGGATGTGGTTAGTGCATGGTA	900
GCATCATCACTTCCTGTTGTGGGCAGTCGTTGCCTG	843
TTGCTCCCGGAAGCCCCGCCCGACCGCGGCTCCTGA	865
GGAGGGGCTGGCCGGAAGTGAACCGCAGAGCACGCT	1070
GGGGCAGGAAGTGGAGGTTTGAAGTGGTTTAGAGTA	799
GAGTTCTAGACTACAGGATGTGGTTAGAAGAAAAGA	837
TTCATTTCTACCTTCCTGTGGTCTTTTTGCCTCCGA	1860
CCCCACATCCGGGGGCCGGGGCCGGGCTGTGGGCTT	739
CCCCTCACTTCCCTCAACCCTTCCCACAAACTGGGA	1920
TGCCGGGCCCCGGATGTCACCGCAGCCGCCATCTTA	968
AGGTTAATACCCGGAACTACCACAACCGTCTTCCCT	1020
CAACTGACCGGACAGAACACAGCCACAAAACACGAG	944
AGTCAAACAGGATGTGGCTGGGGAGGCGGTTGTCAC	725
ACTCACTTCCGTTTAGCTTATCAACCACCAAGAGAC	1390
TCCCTCATGAGCTTCTTCCGCCCGCAACACGAGACT	1280
